Compound activity deposited in PubChem BioAssay by several laboratories.
Hsp70 act = Hsp70 transcriptional activation, primary screen. HeLa Hsp70 promoter luciferase reporter, luminescence; scaled: vehicle 0, proteasome-inhibitor control 100%. activation, % at 10 µM. 200,000 compounds, 0.04% hits;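 active = activation above the mean across all tested compounds plus 3 SD, cutoff set per campaign, cut at about 5.5% in these data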
CHOP inh = CHOP inhibition in unfolded protein response. CHO-K1 CHOP-promoter luciferase, tunicamycin-induced, 15-18 h. inhibition, % at 10 µM. AID 2732. 220,000 compounds, 3.8% hits;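 active = compounds that reduced the stress-induced luciferase reporter signal by more than about 70% of percent inhibition, limit read from the data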
S1P4 agonist = activates the human S1P4 receptor | AID 1509 | O95977 | 220,000 compounds, 0.35% hits | activation, % at 4.98 µM | S1P4-expressing cell line, agonist reporter assay; in the data active = activation above about 11%
Target sequence (O95977 whole entry, looked up): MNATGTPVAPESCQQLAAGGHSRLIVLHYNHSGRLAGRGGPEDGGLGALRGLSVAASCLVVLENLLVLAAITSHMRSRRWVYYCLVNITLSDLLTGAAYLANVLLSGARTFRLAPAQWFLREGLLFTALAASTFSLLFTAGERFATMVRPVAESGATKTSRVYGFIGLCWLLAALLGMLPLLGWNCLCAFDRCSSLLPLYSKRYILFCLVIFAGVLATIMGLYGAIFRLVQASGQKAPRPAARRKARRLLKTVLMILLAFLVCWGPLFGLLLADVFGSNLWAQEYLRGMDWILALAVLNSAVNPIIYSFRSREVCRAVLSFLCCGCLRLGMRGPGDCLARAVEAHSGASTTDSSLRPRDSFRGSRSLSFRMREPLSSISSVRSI
S1P4 antag = blocks the human S1P4 receptor; O95977; S1P4-expressing cells, antagonist mode, reporter read-out; inhibition, % at 4.98 µM; 220,000 compounds, 0.26% hits; AID 1510; in the data active = inhibition above about 29%
Each line names hits and unclear results; the compound was inactive in the other large screens. A selection: hits, their analogues and other compounds. The true share with any hit is near 4.2%.

O=C(COc1ccccc1)Nc1ncn[nH]1	none (no result: Hsp70 act)
O=[N+]([O-])c1c(NCCCO)cc(SCc2ccco2)c2nonc12	none
Cc1ccc(CSc2nnc(-c3cccc(S(=O)(=O)N4CCOCC4)c3)n2C2CCCC2)cc1	none
COc1ccc(NC(=O)C23CC4CC(C2)CC(c2ccc(C)cc2)(C4)C3)cc1	none
Cc1cccc(NC(=O)c2nc[nH]c2C(=O)Nc2cccc(C)c2)c1	CHOP inh 87
COc1cccc(CNC(=O)C2CCC(CNc3nc(=S)[nH]c4ccccc34)CC2)c1 (stereo unspecified)	none
C=C(C)C1CCC2(C(=O)O)CCC3(C)C(CCC4C5(C)C(C=O)C(O)C(C)(C)C5CCC43C)C12 (stereo unspecified)	CHOP inh 84.9 (no result: Hsp70 act, S1P4 agonist, S1P4 antag)
CCCCCCCCCCn1c2c(c(=N)c3c1CCC3)CCC2	CHOP inh 103.8
Cc1ccc(NC(=O)c2cc3c(s2)CCC3)cc1S(=O)(=O)N1CCOCC1	none
COC(=O)c1c(NC(=O)COC(=O)c2ccc(C)s2)sc2c1CCCCC2	CHOP inh 71.8
COc1ccc2c(c1)c1nc3ccccc3nc1n2CC(=O)OC(C)C	CHOP inh 94
CCCSc1nc2c(cnn2-c2ccc(F)cc2)c(=O)[nH]1	CHOP inh 79.0
CCCC1Cc2c(sc3nc(SC)nc(N)c23)CO1 (stereo unspecified)	CHOP inh 74.5
O=C(COC(=O)CCN1C(=O)/C(=C\C=C\c2ccccc2)SC1=S)Nc1cc(F)ccc1F	CHOP inh 77.3
CCN(CC)C(=O)Cn1c(=O)n(-c2ccccc2)c(=O)c2c3c(sc21)CCC3	none
COc1cc(OC)cc(C(=O)NC(=S)Nc2cc3oc4ccccc4c3cc2OC)c1	none
COc1cc2nc(N3CCNCC3)nc(N)c2cc1OC	CHOP inh 70
O=C(O)C1CSC(c2coc3ccccc3c2=O)N1 (stereo unspecified)	none
FC(F)(F)c1cccc(-c2nc3nc(Cl)c(Cl)nc3[nH]2)c1	CHOP inh 74 (no result: Hsp70 act)
Cc1nn(Cc2c(Cl)cccc2Cl)c(Cl)c1/C=C/C(=O)OCC(=O)NCC(F)(F)F	CHOP inh 75
CCC(=O)OCn1nnc2ccccc2c1=O	none
O=C(CNC(=O)C(c1ccccc1)c1ccccc1)N/N=C/c1cccnc1	none (no result: Hsp70 act)
O=C(NCCN1CCN(c2ccccc2)CC1)c1cccn2c(=O)c3ccccc3nc12	none
CC(=O)c1c(C)[nH]c(C(=O)CSc2nnc(-c3cccs3)n2Cc2ccccc2)c1C	none
CC(C)(C)c1ccc(C(=O)CSc2nc3ccccc3c(=O)[nH]2)cc1	CHOP inh 74.5
O=C(Cn1c2ccc(F)cc2c2nc3n(c(=O)c21)CCS3)Nc1ccccc1C(F)(F)F	CHOP inh 77.8
CCn1cc(C(=O)O)c(=O)c2cc(F)c(N/N=C/c3ccccc3)cc21	CHOP inh 103.1
CC1CCN(C(=O)c2ccc3c(c2NCCO)C(=O)c2ccccc2C3=O)CC1	none
Cc1cccnc1NC(=O)Nc1cccc(C(F)(F)F)c1	none
Cc1ccc(C(=O)/C=C/c2cn(CN3CCN(C)CC3)c3ccccc23)cc1	CHOP inh 82
COc1ccc(-c2nnc(SCC(=O)Nc3cccc(Cl)c3)o2)cc1	CHOP inh 88.6
Cn1c(SCc2cccc(Cl)c2)nc(C(F)(F)F)cc1=O	CHOP inh 84
CCn1cc(Cl)c(C(=O)N2N=C3/C(=C/c4cccs4)CCCC3C2c2cccs2)n1 (stereo unspecified)	CHOP inh 82.7
COc1cccc(C(=O)Nc2ccccc2)c1	none
Cc1cc(Nc2cccc(Cl)c2)n2ncnc2n1	none
CC(C)(C)C(=O)Nc1nnc(-c2ccncc2)o1	none
COC(=O)NNC(=O)c1ccc(Cl)cc1Cl	none
Cc1ccc(C(=O)/C=C/c2c[nH]c3ccccc23)cc1	CHOP inh 81
O=C1/C(=C/c2ccc([N+](=O)[O-])cc2)C=C(c2ccccc2)N1c1ccccc1	none
O=c1oc2cc(O)ccc2cc1-c1nc2c(s1)CCc1ccccc1-2	CHOP inh 83
CC(C)(C)C(=O)NC(=S)NNC(=O)c1ccc(-c2ccccc2)cc1	CHOP inh 92
O=C(CSc1ccc(Cl)cc1)Nc1cc(-c2nc3ncccc3o2)ccc1Cl	none
Cc1ccc(S(=O)(=O)Nc2ccc(O)c3ncccc23)cc1	CHOP inh 73
COc1ccc(/C=N/NC(=O)c2cc(Br)ccc2O)cc1Cn1cc(Cl)cn1	none
COc1ccc(/C=N\NC(=O)COc2ccccc2Cl)cc1Cn1nc(C)cc1C	CHOP inh 80.7
O=C(Nc1ccc2nc(-c3ccccc3)[nH]c2c1)c1ccco1	none
FC(F)(F)c1ccc(NC(=S)NC2CCCCC2)cc1	CHOP inh 88.1
CCOc1ccc(CSC(=N)N)cc1Cl	none (no result: Hsp70 act)
COc1ccc(C(=O)Oc2c(C)occc2=O)cc1OC	none
Oc1ccc(NCc2ccccc2OCc2ccccc2F)cc1	CHOP inh 85
CC(C)(C)S(=O)(=O)c1cnc(-c2ccc(Cl)cc2)nc1N	none (no result: Hsp70 act)
CNc1ncc(C(=O)c2ccccc2)s1	none
Cn1cc(CN2CCN(CCO)CC2)c(-c2ccc(Oc3ccccc3)cc2)n1	none
CCN1C(=O)CSC1=NC1C2CC3CC(C2)CC1C3 (stereo unspecified)	CHOP inh 76
COc1ccc(C(=O)NC(=S)Nc2cc3oc4ccccc4c3cc2OC)cc1	CHOP inh 78
C=CCNC(=S)NNC(=O)CSc1nc2ccccc2s1	none
FC(F)(F)Oc1ccc(Nc2nc3ccccc3o2)cc1	CHOP inh 90.9
CCOC(=O)Cn1nnnc1CN(Cc1cccs1)Cc1cc2cc(C)ccc2[nH]c1=O	none
COC(=O)CSc1ccc(C#N)c(SCC(=O)OC)c1	none
CCOC(=O)c1c(NC(=S)Nc2ccc(C)cc2)sc2c1CCC2	none
O=C(CCn1c(=O)c2sccc2n(CC(=O)OCc2ccccc2)c1=O)NCc1ccco1	none
CC[n+]1ccc(C)c2cc(P(=O)(c3ccccc3)c3ccccc3)ccc21	none
CCOC(=O)N1CCC(NS(=O)(=O)c2ccc3c(c2)CCN3C(C)=O)CC1	CHOP inh 73.0
C=CCn1c(=NC(=O)c2sc3ccccc3c2Cl)sc2cc(S(N)(=O)=O)ccc21	CHOP inh 82
COc1cc(-c2cc(C(=O)Nc3ccc(N4CCOCC4)cc3)c3ccccc3n2)cc(OC)c1OC	none (no result: Hsp70 act)
COCCCNC(=O)c1c(N)n(-c2cccc(S(N)(=O)=O)c2)c2nc3ccccc3nc12	none
CCOC(=O)Cn1c(=NC(=O)C(C)(C)C)sc2cc([N+](=O)[O-])ccc21	none
COc1ccc(/C(C)=N/NC(=O)C2C3CCCCC32)c(OC)c1 (stereo unspecified)	none
Cn1c(SCc2ccccc2Cl)nc(C(F)(F)F)cc1=O	CHOP inh 74
Cc1ccc(C(C(=O)NCC2CCCO2)N(Cc2ccccc2F)C(=O)Cn2nnc(-c3cccs3)n2)cc1 (stereo unspecified)	none
